Test [1] has as its system Sodium/Iodide Symporter (NIS), SLC5A5 (gene 6528). Nature of the test: CPHEA_Stoker_NIS_Inhibition_RAIU: CPHEA's Radioactive Iodide Uptake (RAIU) Assay for Sodium/Iodide Symporter (NIS) Inhibition, Stoker and Laws Labs (AID 2283841). The gist of the method:
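hNIS-HEK293T-EPA cells incubated 2 h at room temperature with compound (0.001–100 uM, 0.5% DMSO) and 329 pM final 125I in HBSS/10 mM HEPES, pH 7.4. Intracellular 125I counted; normalised to DMSO maximal uptake, triplicate, three biological replicates.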

Test [2] is described as follows: CPHEA_Stoker_NIS_Cytotoxicity: Cytotoxicity Assessment for CPHEA's Radioactive Iodide Uptake (RAIU) Assay for Sodium/Iodide Symporter (NIS) Inhibition, Stoker and Laws Labs (AID 2283897).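 On AC50: active means loss of ATP signal versus DMSO meaning cytotoxicity.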 In short, it runs like this: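 hNIS-HEK293T-EPA cells, human NIS expressed in HEK293T, treated 2 h with chemicals (0.001–100 uM, 0.5% final DMSO). ATP content read by CellTiter-Glo luminescence; loss of signal analysed relative to DMSO.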

Test [3] has as its target zebrafish Thyroid Hormone Receptor beta (TRb), thrb (gene 30607) (UniProt Q9PVE4). Nature of the test: ATG_zfTRb_XSP2: Attagene TRANS-FACTORIAL Multi-Species (XSP1) HepG2 Assay for zebrafish Thyroid Hormone Receptor beta (TRb) (AID 2283836). In short, it runs like this:
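Reporter transcripts were measured by RT-PCR with fluorescent primer extension and capillary electrophoresis, 24 h after chemical dosing of transiently transfected HepG2 cells. Activity was scored as upward signal versus DMSO baseline.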

In test [4] the target is human Thyroid hormone Receptor beta (TRb), THRB (gene 7068) (UniProt P10828). Nature of the test: ATG_hTRb_XSP2: Attagene TRANS-FACTORIAL Multi-Species (XSP2) HepG2 Assay for human Thyroid hormone Receptor beta (TRb) (AID 2283840).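 Further: actives raise reporter mRNA so potency reflects agonist-like gain of signal.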 The gist of the method:
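HepG2 transiently transfected with a multi-species panel including a human TRb–Gal4 chimera driving Gal4-UAS reporters; medium contained 3 nM 6-alpha-fluorotestosterone and 1.5 nM norgestrel. 24 h dosing; RT-PCR/capillary electrophoresis readout; positive-direction fit vs DMSO.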

The target of test [5] is human Thyroid hormone Receptor alpha (TRa), THRA (gene 7067) (UniProt P10827). Nature of the test: ATG_hTRa_XSP2: Attagene TRANS-FACTORIAL Multi-Species (XSP2) HepG2 Assay for human Thyroid hormone Receptor alpha (TRa) (AID 2283838). The gist of the method:
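Gain-of-signal in reporter mRNA, relative to DMSO, after 24 h dosing of transfected HepG2; quantitation by RT-PCR fragment analysis on capillary electrophoresis.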

Test [6] addresses frog Thyroid hormone Receptor alpha (TRa), thra-a (gene 397942) (UniProt P15204). Nature of the test: ATG_frTRa_XSP2: Attagene TRANS-FACTORIAL Multi-Species (XSP2) HepG2 Assay for frog Thyroid hormone Receptor alpha (TRa) (AID 2283839).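 On AC50: AC50 reflects induction of frog TRa-driven reporter mRNA above DMSO baseline.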 The gist of the method:
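HepG2 transiently transfected with multiplexed GAL4-UAS reporters driven by frog TRa-Gal4 chimeras; 24 h chemical exposure. Reporter mRNA quantified by RT-PCR, FAM labelling, HpaI digestion and capillary electrophoresis; gain of signal versus DMSO.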

The nature of test [7]: ATG_XTT_Cytotoxicity_XSP2: Cytotoxicity Assessment in the Attagene TRANS-FACTORIAL Multi-Species (XSP2) HepG2 Assay (AID 2283837). In short, it runs like this: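 XTT-based cell number read-out in human HepG2 liver cells carrying transfected reporter units, measured 24 h after chemical dosing. Activity is signal loss versus DMSO baseline.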
The next test has as its target PGR (gene 5241) (UniProt P06401). Nature of the test: TOX21_PR_BLA_Followup_Antagonist_ratio: Tox21 HEK293 Progesterone Receptor (PR) Antagonism Beta-lactamase Follow-Up Assay, Ratio (AID 2283934). The gist of the method:
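Read-out: blue/green beta-lactamase FRET ratio (cleaved ch2 over uncleaved ch1), fitted relative to DMSO baseline. Cells: PR-UAS-bla HEK293T, GAL4-UAS reporter, stimulated with 1 nM R5020 final; 16 hr compound exposure, 37C.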

Inconclusive results are not listed. A structure can be active in one record and inactive in another. The source made the active and inactive calls. How the source made its calls: active means hit-call score of the fitted dose curve at least 0.9, where 1 is the maximum; inconclusive means response in the unintended direction; inactive means score below 0.9.

human Thyroid hormone Receptor alpha (TRa), THRA (gene 7067), sequence (P10827 whole entry, looked up, the tested form may be a part): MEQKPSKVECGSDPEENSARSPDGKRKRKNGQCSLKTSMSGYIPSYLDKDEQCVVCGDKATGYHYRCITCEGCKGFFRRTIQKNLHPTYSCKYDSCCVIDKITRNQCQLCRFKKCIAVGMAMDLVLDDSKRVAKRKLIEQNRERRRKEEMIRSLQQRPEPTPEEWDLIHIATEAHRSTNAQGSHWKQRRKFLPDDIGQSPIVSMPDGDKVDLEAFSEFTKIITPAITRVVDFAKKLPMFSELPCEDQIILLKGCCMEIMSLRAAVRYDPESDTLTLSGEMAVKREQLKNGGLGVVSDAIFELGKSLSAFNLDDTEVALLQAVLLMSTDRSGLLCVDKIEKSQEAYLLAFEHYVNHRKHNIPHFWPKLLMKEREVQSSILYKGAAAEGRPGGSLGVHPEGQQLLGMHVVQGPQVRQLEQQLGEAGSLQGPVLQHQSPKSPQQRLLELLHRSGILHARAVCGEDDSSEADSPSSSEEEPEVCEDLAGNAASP
human Thyroid hormone Receptor beta (TRb), THRB (gene 7068), sequence (P10828 whole entry, looked up, the tested form may be a part): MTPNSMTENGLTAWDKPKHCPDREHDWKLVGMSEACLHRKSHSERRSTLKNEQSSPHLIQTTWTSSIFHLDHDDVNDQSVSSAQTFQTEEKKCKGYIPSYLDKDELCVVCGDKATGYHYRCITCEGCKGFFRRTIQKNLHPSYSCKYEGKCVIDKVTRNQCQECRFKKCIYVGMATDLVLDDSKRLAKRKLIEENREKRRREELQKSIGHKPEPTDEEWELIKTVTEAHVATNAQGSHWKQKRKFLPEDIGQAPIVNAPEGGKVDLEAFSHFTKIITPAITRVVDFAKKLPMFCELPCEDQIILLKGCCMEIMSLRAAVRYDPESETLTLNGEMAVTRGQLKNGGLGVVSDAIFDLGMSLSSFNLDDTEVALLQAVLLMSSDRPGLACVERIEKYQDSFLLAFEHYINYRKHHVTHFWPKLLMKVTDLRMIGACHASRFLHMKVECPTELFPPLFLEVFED
frog Thyroid hormone Receptor alpha (TRa), thra-a (gene 397942), sequence (P15204 whole entry, looked up, the tested form may be a part): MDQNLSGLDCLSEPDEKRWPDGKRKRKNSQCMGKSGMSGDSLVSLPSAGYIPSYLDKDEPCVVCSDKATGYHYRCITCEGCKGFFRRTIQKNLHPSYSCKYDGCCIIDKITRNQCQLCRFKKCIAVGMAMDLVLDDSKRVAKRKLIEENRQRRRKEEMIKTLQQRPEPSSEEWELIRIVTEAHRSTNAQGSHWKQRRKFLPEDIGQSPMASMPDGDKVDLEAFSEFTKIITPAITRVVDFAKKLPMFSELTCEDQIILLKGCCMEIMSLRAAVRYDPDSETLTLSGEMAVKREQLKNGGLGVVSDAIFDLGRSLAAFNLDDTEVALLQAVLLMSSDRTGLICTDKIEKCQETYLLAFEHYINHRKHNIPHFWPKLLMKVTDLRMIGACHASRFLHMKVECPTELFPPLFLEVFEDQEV
zebrafish Thyroid Hormone Receptor beta (TRb), thrb (gene 30607), sequence (Q9PVE4 whole entry, looked up): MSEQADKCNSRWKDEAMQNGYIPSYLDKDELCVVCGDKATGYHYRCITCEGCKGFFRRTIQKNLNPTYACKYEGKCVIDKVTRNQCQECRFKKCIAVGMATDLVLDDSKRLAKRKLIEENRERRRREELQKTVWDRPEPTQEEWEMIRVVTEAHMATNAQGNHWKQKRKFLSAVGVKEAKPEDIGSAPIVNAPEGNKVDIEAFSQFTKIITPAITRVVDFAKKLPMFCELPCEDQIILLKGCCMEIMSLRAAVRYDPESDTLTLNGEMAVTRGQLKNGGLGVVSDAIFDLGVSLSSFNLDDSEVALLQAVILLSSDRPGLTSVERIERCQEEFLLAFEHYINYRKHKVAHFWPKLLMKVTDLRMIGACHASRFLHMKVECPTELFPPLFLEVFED
PGR (gene 5241), sequence (P06401 whole entry, looked up, the tested form may be a part): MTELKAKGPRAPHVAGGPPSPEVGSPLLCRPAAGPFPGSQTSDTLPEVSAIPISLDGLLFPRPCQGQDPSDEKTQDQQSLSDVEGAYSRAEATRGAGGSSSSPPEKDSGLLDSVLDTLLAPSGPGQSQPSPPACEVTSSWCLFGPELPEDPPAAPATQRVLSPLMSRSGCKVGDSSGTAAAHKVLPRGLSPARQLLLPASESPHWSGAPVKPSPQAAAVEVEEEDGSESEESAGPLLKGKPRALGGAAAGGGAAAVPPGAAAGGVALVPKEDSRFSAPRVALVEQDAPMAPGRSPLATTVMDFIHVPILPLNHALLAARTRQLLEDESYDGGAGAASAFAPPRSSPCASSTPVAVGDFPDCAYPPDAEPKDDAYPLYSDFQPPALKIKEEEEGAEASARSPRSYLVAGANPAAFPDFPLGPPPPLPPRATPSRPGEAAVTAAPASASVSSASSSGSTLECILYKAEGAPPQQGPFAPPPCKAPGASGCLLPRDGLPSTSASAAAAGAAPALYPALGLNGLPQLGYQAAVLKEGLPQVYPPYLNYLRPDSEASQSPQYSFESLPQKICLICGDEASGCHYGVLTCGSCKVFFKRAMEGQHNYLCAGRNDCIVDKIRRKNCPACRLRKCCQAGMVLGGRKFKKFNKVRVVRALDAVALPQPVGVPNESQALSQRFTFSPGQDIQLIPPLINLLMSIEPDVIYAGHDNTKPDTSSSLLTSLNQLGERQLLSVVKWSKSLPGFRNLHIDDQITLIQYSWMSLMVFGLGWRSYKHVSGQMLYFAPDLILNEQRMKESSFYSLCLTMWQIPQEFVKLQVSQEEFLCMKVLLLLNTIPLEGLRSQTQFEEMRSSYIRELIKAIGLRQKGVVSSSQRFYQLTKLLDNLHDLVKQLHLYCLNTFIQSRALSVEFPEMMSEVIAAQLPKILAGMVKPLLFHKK

On to `CCCCCCCCCCCCc1cccc(S(=O)(=O)O)c1`, for which the outcome in test [1] and in test [2] was inactive.

For the molecule `O=[N+]([O-])c1ccccc1O`, the outcome in test [1] and in test [2] was inactive.

Regarding `O=c1oc2ccccc2c(O)c1C(CC(O)c1ccc(-c2ccc(Br)cc2)cc1)c1ccccc1` (configuration not stated), the molecule was called inactive in test [3] and in test [4].

As for `O=S1OC[C@@H]2[C@H](CO1)[C@]1(Cl)C(Cl)=C(Cl)[C@@]2(Cl)C1(Cl)Cl` (some centres not stated), the outcome in test [1] and in test [2] was inactive.

In the case of `CCOc1ccc(N)cc1`, the outcome in test [1] and in test [2] was inactive.

Turning to `CC(C)=CC1C(C(=O)OCc2cccc(Oc3ccccc3)c2)C1(C)C` (configuration not stated), the result in test [1] and in test [2] was inactive.

As to `Oc1c(Br)cc(Br)cc1Br`, the result in test [1] and in test [2] was inactive.

Regarding `COCCl`, the molecule was called inactive in test [5], in test [6] and in test [4].

Regarding `Oc1cc(Cl)c(Cl)cc1Cl`, the result in test [3], in test [7], in test [5], in test [6], in test [4] and in test [1] was inactive. Moreover, in test [2], the outcome was inactive. The AC50 (in general, the midpoint of the concentration-response curve, whichever way the signal moves) is 26.3 µM (active) in test [5] and 100 µM (active) in test [6].

On to `N#CCCC(Br)(C#N)CBr` (configuration not stated), for which the outcome in test [1] and in test [2] was inactive.

For `O=C1c2ccccc2C(=O)C1C(=O)C(c1ccccc1)c1ccc(Cl)cc1` (configuration not stated), the result in test [1] and in test [2] was inactive.

Consider `Cc1cc(Cl)ccc1OC(C)C(=O)O` (configuration not stated), for which, in test [1], the result was inactive.

Turning to `O=C(NC(=O)c1c(F)cccc1F)Nc1cc(Cl)c(OC(F)(F)C(F)C(F)(F)F)cc1Cl` (configuration not stated), the outcome in test [1] and in test [2] was inactive.

Regarding `CCOP(=S)(OCC)O/N=C(\C#N)c1ccccc1`, the result in test [3], in test [5], in test [6], in test [4], in test [1] and in test [2] was inactive.

With `CC(O)(CS(=O)(=O)c1ccc(F)cc1)C(=O)Nc1ccc(C#N)c(C(F)(F)F)c1` (configuration not stated), the result in test [3], in test [5], in test [6] and in test [4] was inactive. In addition, the AC50 was 155 µM (active) in test [4], 9.92 µM (active) in test [1], 88.7 µM (active) in test [2] and 5.64 µM (active) with PGR (gene 5241).

These data come from PubChem BioAssay (EPA / NIEHS).
